The list is not random: actives were taken first. Their share in the collection is about 3%.
GDH-TPI counter = counter-screen for M. tuberculosis FBA inhibitors: GDH-TPI coupled enzymes; GDH-TPI coupled enzyme counterscreen, NADH absorbance; 360,000 tested, 1.2% active; inhibition, % at 4.8 µM; in the data active = inhibition above about 30%;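 also: 0% = DMSO wells and 100% = wells lacking the enzyme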
FBA Mtb inh = inhibits M. tuberculosis FBA enzyme | P9WQA3 | purified M. tuberculosis FBA, fluorescence read-out | inhibition, % at 1 µM | 360,000 tested, 2.3% active | AID 588726; in the data active = inhibition above about 27%;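 also: 0% = vehicle and 100% = reference inhibitor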
Rv3671c inh = Rv3671c (M. tuberculosis) protease inhibition. P9WHR9. inhibition, % at 5.96 µM. 320,000 tested, 0.048% active; in the data active = inhibition above about 38%;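 also: extracellular domain of Rv3671c used as enzyme; 0% = enzyme with DMSO and 100% = no enzyme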
Target sequence (P9WHR9 whole entry, looked up, the tested form may be a part): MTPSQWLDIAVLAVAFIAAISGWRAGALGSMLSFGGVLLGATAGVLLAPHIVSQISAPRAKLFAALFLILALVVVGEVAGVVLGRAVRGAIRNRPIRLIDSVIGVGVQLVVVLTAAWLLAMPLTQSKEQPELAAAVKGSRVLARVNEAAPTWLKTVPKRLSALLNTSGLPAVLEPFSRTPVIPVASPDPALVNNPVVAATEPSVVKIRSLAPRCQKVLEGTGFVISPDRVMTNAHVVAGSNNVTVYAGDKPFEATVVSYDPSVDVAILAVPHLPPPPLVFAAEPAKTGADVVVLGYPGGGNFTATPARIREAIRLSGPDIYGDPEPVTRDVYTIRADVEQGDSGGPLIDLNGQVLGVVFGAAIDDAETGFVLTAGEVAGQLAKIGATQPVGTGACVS
FadD28 FP inh = inhibitors of Mycobacterium tuberculosis FadD28 bisubstrate binding | FadD28 bisubstrate probe binding, fluorescence polarization | inhibition, % at 12.5 µM | 360,000 tested, 0.22% active | AID 588549; in the data active = inhibition above about 8.5%, passing the limit was not always enough; inconclusive = no clear call, values can overlap the other calls
Mtb BioA inh = blocks M. tuberculosis BioA enzyme activity; AID 602481; purified M. tuberculosis BioA enzyme, plate reader; 360,000 tested, 0.096% active; inhibition, % at 9.99 µM; in the data active = inhibition above about 40%; inconclusive = no clear call, values can overlap the other calls
Starred values were filed as active, the others as inactive; u = inconclusive; x = no result shown; + = active, no number.

SMILES	GDH-TPI counter	FBA Mtb inh	Rv3671c inh	FadD28 FP inh	Mtb BioA inh
O=C1/C(=C\c2ccc(Br)cc2)SC(=S)N1NS(=O)(=O)c1ccccc1	-3	-1	-1	-3	-1
O=C(N/N=C/c1ccc([N+](=O)[O-])cc1)c1cc(C2CC2)[nH]n1	35*	-1	-3	-3	-1
COc1ccc(N(CC(=O)Nc2ccccc2OC)S(=O)(=O)c2ccc(NC(C)=O)cc2)cc1	31*	2	-20	-3	0
COc1ccc(C2Nc3ccccc3C(=O)N2Cc2ccccc2)cc1OC (stereo unspecified)	-1	74*	-6	-5	0
O=C(Nc1ccc2nn(-c3ccccc3)nc2c1)c1ccco1	33*	16	-18	-1	1
Nc1nc(-c2ccco2)c(-c2ccco2)s1	-3	14	-4	1	x
Nc1c(C(=O)NCC2CCCO2)sc2nc3c(c(-c4ccco4)c12)CC/C3=C\c1ccco1 (stereo unspecified)	3	-1	x	14*	-1
COC(=O)c1sc(-c2ccc(C(C)(C)C)cc2)cc1NC(=O)c1ccccc1C(=O)O	23	4	-16	-3	x
CN(C)C(=O)c1cccc(-c2ccc3c(c2)[C@H]2[C@H](CCN2C(=O)C2CC2)[C@@H](CO)N3)c1	x	x	x	x	-5
CCc1cc(=O)oc2c3c(cc(OCC(=O)NCCCOC)c12)OC(C)(C)CC3	9	+	0	-2	2
COc1ccc2c(/C=N/Nc3ccc(C(=O)O)cc3)c[nH]c2c1	29	2	3	14*	2
O=c1c(O)cccc2cc(O)c(O)c(O)c12	22	-5	15	16*	-4
CCC1(C)Cc2ccccc2-c2nc(NCCCO)n(-c3ccccc3)c(=O)c21 (stereo unspecified)	12	+	2	-4	x
CC(=O)Nc1ccc(N=C(C2=C(O)c3ccccc3C2=O)c2ccccc2)cc1	21	-3	-13	14*	x
CC(=O)Oc1cc2oc(=O)c3c(c2cc1Cl)CCC3	8	+	-2	0	-1
Cc1ccc(S(=O)(=O)Oc2cccc(/C=N/n3cnnc3)c2)cc1	1	-1	-4	-5	x
Fc1cc2nc(-c3ccncc3)[nH]c2cc1F	1	127*	3	-4	1
COc1cccc(CNC(=O)C[C@H]2CC[C@@H](NC(=O)C3CC3)[C@H](CO)O2)c1	x	x	x	x	1
C[C@@H]1CN([C@H](C)CO)S(=O)(=O)c2ccc(-c3cccc(F)c3)cc2O[C@H]1CN(C)S(C)(=O)=O	x	x	x	x	6
O=C(Nc1nnc(-c2ccncc2)o1)c1cccc(N2C(=O)CCC2=O)c1	38*	5	1	-2	0
Cc1ccc(CNC(=O)C2CCN(S(=O)(=O)c3c(C)noc3/C=C/c3ccco3)CC2)cc1	37*	-4	-22	-6	-2
COc1cc(-c2c(C#N)c(N)nc3c2CCCC3)cc(OC)c1OC	9	3	2	-4	16
CCOC(=O)c1nnc(-c2cccs2)nc1NC(C)C	31*	-5	9	-3	3
COc1cc2cc(CN(CCO)C(=O)c3cccs3)c(=O)[nH]c2cc1OC	37*	14	-3	-1	0
COc1ccc(-c2cnnn2-c2ccc(NC(=O)/C=C/c3ccc(OC)c(OC)c3)cc2)cc1	8	2	-235	-23	x
SMILES	GDH-TPI counter	FBA Mtb inh	Rv3671c inh	FadD28 FP inh	Mtb BioA inh
CCCNC(=O)N1[C@@H]2CN(C(=O)c3ccc(F)cc3)c3ccccc3[C@@H]2[C@@H]1CO	x	x	x	x	-3
Cc1ccc(S(=O)(=O)Nc2cccc3c2O[C@H](CN(C)C(=O)Nc2ccccc2)[C@H](C)CN([C@H](C)CO)C3=O)cc1	x	x	x	x	0
CC(=O)c1cccc(NC(=S)NC2CCCCCCC2)c1	-2	0	x	14*	0
COCC(=O)N1[C@@H](CO)[C@H](c2ccccc2)[C@@H]1CN(C)C(=O)c1cccnc1	x	x	x	x	-1
COCC(=O)N(C)C[C@@H]1Oc2ncc(C#Cc3ccccc3)cc2C(=O)N([C@H](C)CO)C[C@@H]1C	x	x	x	x	2
COc1ccc(/C=N/NC(N)=S)cc1OC(=O)c1cccc2ccccc12	34*	1	-64	0	0
O=C(NC(Cc1ccccc1)C(=O)O)C1CCN(S(=O)(=O)c2ccccc2C(F)(F)F)CC1 (stereo unspecified)	-3	2	-5	11*	6
CC1OC(OC2C(Oc3c(-c4ccc(O)cc4)oc4cc(O)cc(O)c4c3=O)OC(COC3O[C@@H](C)[C@H](O)[C@@H](O)C3O)C(O)C2O)C(O)C(O)C1O (stereo partly specified)	22	-1	-4	-2	1
N#CC(C(=S)Nc1ccccc1)c1nc2ccccc2[nH]1 (stereo unspecified)	62*	-1	5	-1	-1
O=C(Nc1ccc2oc(-c3ccccc3)nc2c1)C1CCCO1 (stereo unspecified)	12	+	4	0	x
CCCCn1c(N)c(S(=O)(=O)c2ccc(C)cc2)c2nc3ccccc3nc21	18	116*	-19	2	-4
Nc1nn(-c2ccccc2)nc1C(=O)OCc1ccccc1	6	177*	-18	-4	-1
Cc1cccn2c(=O)c3cc(C(=O)NCc4ccco4)c(=N)n(CCOCCO)c3nc12	16	+	11	0	-1
C[C@H](CO)N1C[C@H](C)[C@H](CN(C)C(=O)Nc2ccc3c(c2)OCO3)Oc2ccc(NS(=O)(=O)c3cccs3)cc2CC1=O	x	x	x	x	-3
COC(=O)N/N=C/c1ccccc1OCc1ccccc1	5	1	4	-2	1
C[C@H](CO)N1C[C@H](C)[C@H](CN(C)S(C)(=O)=O)Oc2ccc(NC(=O)Nc3cccc4ccccc34)cc2C1=O	x	x	x	x	-1
C[C@@H]1CN([C@H](C)CO)C(=O)Cc2cc(NC(=O)Nc3ccc4c(c3)OCO4)ccc2O[C@H]1CN(C)C(=O)Nc1ccccc1	x	x	x	x	1
O=C(NCc1ccco1)c1cnc2ccccn2c1=O	19	7	-1	-2	2
CCN1CCN(CCCNC(=O)c2cc3cc4ccc(OC)cc4nc3o2)CC1	25	+	-3	-5	0
COc1ccc(NC(=O)N(C)C[C@@H]2Oc3ncc(-c4ccc(C#N)cc4)cc3C(=O)N([C@H](C)CO)C[C@H]2C)cc1	x	x	x	x	11
COc1cc(/C=N/NC(=O)c2ccc(Cl)c(S(N)(=O)=O)c2)ccc1OCC(N)=O	43*	4	-4	-2	x
CCOC(=O)c1c(C)nc(C)c(C(=O)OCC)c1-c1ccccc1	-10	-4	-2	-3	x
C[C@H]1CCCCO[C@H](CN(C)S(=O)(=O)c2cccs2)[C@@H](C)CN([C@@H](C)CO)C(=O)c2cc(NC(=O)CCCN(C)C)ccc2O1	x	x	x	x	-1
COc1ccc(C=CC(C)=NNC(=O)c2ccncc2)cc1	54*	0	x	0	0
COCC(=O)N1C[C@@H](C)[C@@H](OC)CN(C)C(=O)c2ccc(NC(=O)c3ccc(F)cc3)cc2OC[C@H]1C	x	x	x	x	1
